# Sampled rows, rich in hits. Any-hit rate of the full collection: about 1.7%.
# FPRL1 ligand: binds the human formylpeptide receptor-like-1 FPRL1. P25090. FPRL1-expressing cells, fluorescent ligand binding inhibition, flow cytometry. inhibition, % (concentration not given with the values). hit rate 0.3% among 24,000
# FPR binder: human FPR ligand, with FPRL1 counter-screen. P21462. FPR-expressing cells, fluorescent ligand binding, flow cytometry. inhibition, % (concentration not given with the values). hit rate 0.74% among 24,000
# Target sequence (P21462 whole entry, looked up): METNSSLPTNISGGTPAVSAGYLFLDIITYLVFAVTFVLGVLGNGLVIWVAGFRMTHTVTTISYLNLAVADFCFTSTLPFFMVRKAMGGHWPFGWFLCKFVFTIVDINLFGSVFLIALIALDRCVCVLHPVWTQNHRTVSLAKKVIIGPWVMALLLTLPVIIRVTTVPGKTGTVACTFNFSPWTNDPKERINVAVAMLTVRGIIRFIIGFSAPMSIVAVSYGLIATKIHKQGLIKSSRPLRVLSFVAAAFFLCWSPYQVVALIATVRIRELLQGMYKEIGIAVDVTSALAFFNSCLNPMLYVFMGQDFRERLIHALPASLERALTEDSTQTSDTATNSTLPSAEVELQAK
# Prostate diff: LNCaP prostate cell differentiation activation | flow cytometry side scatter, 4 d | side scatter shift, % at 10 µM | hit rate 0.56% among 24,000;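 active = side scatter shift above 30%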;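 note: androgen-responsive LNCaP prostate cancer cells in charcoal-stripped serum medium; higher shift means more granular cells and more differentiation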
# Numbers stand for hits; - = inactive; . = not tested or not shown. Cut-off read from the data, not from the text of the source, unless noted: active = inhibition above about 30%; inconclusive = no clear call, values can overlap the other calls; inactive = below that.
SMILES,FPRL1 ligand,FPR binder,Prostate diff
O=C(NCc1ccco1)c1sc(=S)n2c1[nH]c(=O)c1ccccc12,-,-,-
Cn1c(=O)c2c(nc(SCCCO)n2Cc2ccccc2Cl)n(C)c1=O,-,-,-
CC(=O)c1c(C)nc(-c2ccc3c(c2)OCO3)n1O,-,-,-
COc1ccc(C2/C(=C(/O)c3ccc4c(c3)CC(C)O4)C(=O)C(=O)N2CCN2CCOCC2)cc1 (stereo unspecified),-,-,.
COc1cccc(C2C3=C(CCCC3=O)Nc3nc4ccccc4n32)c1OC (stereo unspecified),-,-,-
Cc1ccc(C)c(/C(O)=C2\C(=O)C(=O)N(CCCn3ccnc3)C2c2ccncc2)c1 (stereo unspecified),-,37,.
COc1ccc(Cl)cc1-n1c(=S)sc2c(=O)[nH]c(SCC(=O)NCC3CCCO3)nc21 (stereo unspecified),-,44.2,-
Cc1ccccc1-c1nc(CN2CCC(C(=O)NCCC3=CCCCC3)CC2)c(C)o1,-,-,34.0
COc1ccc(-c2oc3ncn(CCN4CCOCC4)c(=N)c3c2-c2ccc(OC)cc2)cc1,-,-,34.0
CC(C)NS(=O)(=O)c1cccc2nsnc12,-,-,-
Cc1[nH]n2c(=O)cc(-c3ccc([N+](=O)[O-])cc3)nc2c1-c1ccccc1,47,70,.
COC(=O)c1cc(S(=O)(=O)N2CCOCC2)ccc1Sc1ccccc1N,-,-,-
O=C(CCCN1C(=O)CSc2ncccc21)N1CCN(Cc2ccccc2)CC1,-,-,-
Cc1ccc(C2C3=C(CC(C)(C)CC3=O)Nc3[nH]c(=S)[nH]c(=O)c32)cc1 (stereo unspecified),-,35.2,-
CCn1c(SCC(=O)N2CCOCC2)nc(O)cc1=O,-,-,-
